In publication PMC7862700, “An all-to-all approach to the identification of sequence-specific readers for epigenetic DNA modifications on cytosine”:

Experiments:
Assay in all cases: DAPPL (digital affinity profiling via proximity ligation, sequencing); 10 mM Tris-HCl pH 7.5, 50 mM NaCl, 1 mM DTT, 4% glycerol, room temperature, 30 min; GST-TFs on glutathione beads, 16-mer random dsDNA library, 0.1% formaldehyde crosslink after washing; high values mean tight binding
FLI1 = target: T1, FLI1 (Homo sapiens, UniProt Q01543 1-452); details: protein: recombinant; tags: N-terminal GST; dsDNA, one strand shown
T1 sequence: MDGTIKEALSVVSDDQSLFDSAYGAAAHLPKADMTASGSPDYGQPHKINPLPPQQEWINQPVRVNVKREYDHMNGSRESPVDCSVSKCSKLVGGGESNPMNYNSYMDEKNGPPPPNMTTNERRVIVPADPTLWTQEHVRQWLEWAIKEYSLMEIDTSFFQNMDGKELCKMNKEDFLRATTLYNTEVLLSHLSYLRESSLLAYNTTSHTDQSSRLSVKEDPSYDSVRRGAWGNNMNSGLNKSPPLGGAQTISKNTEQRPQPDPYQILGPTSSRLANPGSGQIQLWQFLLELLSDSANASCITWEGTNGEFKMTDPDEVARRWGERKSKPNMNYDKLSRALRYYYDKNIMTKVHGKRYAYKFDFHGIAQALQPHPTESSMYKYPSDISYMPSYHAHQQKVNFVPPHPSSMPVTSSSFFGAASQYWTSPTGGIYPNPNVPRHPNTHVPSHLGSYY
How it was run: (§1)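 A tag-only sample was pooled with DNA-barcoded human transcription factors that had been expressed in yeast as GST fusions and captured on glutathione beads. The pools were incubated for 30 min at room temperature with 200 nmole of a random double-stranded 16-mer DNA library in Tris/NaCl/DTT/glycerol buffer, then washed, crosslinked with 0.1% formaldehyde, proximity-ligated (BsaI/T4 ligase, 1 h, 37 °C), PCR-amplified and sequenced on an Illumina NextSeq500. Binding signal is each hexamer's read frequency for a factor divided by its frequency for the tag-only sample.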

ELK1 = target: T2, ELK1 (Homo sapiens, UniProt P19419 1-428); details: protein: recombinant; tags: N-terminal GST; dsDNA, one strand shown
T2 sequence: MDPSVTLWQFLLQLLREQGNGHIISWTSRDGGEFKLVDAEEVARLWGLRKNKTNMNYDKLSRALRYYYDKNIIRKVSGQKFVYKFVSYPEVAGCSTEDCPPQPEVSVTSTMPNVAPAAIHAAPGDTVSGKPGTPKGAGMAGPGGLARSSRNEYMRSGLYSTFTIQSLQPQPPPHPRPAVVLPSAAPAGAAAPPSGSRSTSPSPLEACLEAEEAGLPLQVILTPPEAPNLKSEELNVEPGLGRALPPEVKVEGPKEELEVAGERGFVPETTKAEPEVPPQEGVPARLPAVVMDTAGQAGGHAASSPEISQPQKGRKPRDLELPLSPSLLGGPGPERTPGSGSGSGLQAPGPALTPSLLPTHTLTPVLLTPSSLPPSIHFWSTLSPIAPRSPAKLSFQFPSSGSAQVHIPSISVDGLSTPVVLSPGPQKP
How it was run: as §1

GABPA = target: T3, GABPA (Homo sapiens, UniProt Q06546 1-454); details: protein: recombinant; tags: N-terminal GST; dsDNA, one strand shown
T3 sequence: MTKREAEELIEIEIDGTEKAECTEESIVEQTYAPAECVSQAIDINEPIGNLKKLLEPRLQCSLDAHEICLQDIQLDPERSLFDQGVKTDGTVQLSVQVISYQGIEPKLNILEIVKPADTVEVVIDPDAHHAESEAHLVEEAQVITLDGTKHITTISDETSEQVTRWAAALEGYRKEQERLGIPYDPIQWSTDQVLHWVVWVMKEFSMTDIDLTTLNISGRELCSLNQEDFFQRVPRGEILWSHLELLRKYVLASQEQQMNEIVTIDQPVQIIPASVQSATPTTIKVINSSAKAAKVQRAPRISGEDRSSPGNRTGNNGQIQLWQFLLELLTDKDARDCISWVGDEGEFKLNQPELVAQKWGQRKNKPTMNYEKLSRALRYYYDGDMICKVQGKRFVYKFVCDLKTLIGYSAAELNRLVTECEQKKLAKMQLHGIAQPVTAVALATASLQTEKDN
How it was run: as §1

ERG = target: T4, ERG (Homo sapiens, UniProt P11308 1-479); details: protein: recombinant; tags: N-terminal GST; dsDNA, one strand shown
T4 sequence: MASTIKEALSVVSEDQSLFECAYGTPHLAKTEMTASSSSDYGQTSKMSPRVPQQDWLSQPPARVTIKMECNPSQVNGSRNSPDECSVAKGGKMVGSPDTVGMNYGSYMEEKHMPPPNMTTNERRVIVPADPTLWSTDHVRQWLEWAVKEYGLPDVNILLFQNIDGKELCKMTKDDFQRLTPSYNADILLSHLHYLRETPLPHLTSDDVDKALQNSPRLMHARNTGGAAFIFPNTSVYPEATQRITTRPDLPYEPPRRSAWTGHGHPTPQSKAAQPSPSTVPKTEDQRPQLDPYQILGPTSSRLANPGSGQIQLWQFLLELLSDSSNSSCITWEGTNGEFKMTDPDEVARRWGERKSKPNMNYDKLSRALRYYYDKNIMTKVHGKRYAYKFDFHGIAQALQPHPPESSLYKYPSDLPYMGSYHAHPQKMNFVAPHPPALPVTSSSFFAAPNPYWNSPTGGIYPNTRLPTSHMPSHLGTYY
How it was run: as §1

ELF1 = ELF1 (Homo sapiens, UniProt P32519 1-619); details: protein: recombinant; tags: N-terminal GST; dsDNA, one strand shown
Chain of ELF1 (P32519 whole entry): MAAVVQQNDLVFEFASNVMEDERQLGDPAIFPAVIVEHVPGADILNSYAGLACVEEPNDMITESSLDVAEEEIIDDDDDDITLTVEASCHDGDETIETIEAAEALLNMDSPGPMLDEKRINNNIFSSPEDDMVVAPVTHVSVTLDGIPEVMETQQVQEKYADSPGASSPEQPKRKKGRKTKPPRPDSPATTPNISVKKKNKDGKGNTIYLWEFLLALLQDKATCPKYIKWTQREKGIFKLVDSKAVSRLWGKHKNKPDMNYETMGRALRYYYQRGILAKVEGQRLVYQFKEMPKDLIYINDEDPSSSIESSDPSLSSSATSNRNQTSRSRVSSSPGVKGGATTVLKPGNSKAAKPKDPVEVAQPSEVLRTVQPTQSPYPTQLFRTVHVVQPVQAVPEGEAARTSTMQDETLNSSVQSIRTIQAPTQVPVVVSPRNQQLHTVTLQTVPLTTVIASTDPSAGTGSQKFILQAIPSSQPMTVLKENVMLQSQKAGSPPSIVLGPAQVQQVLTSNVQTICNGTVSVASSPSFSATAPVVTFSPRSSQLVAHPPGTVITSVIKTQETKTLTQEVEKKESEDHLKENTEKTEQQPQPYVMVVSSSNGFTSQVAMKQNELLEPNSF
How it was run: as §1

EHF = target: T5, EHF (Homo sapiens, UniProt Q9NZC4 1-300); details: protein: recombinant; tags: N-terminal GST; dsDNA, one strand shown
T5 sequence: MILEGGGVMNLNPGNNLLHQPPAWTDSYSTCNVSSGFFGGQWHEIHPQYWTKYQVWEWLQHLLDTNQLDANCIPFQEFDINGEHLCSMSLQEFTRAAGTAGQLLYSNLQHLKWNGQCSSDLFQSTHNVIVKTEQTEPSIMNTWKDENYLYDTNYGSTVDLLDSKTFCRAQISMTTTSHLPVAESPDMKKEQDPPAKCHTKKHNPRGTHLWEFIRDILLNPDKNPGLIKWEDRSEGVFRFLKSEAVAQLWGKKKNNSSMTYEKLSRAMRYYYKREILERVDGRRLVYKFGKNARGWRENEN
How it was run: as §1

SPI1 = SPI1 (Homo sapiens, UniProt P17947 1-270); details: protein: recombinant; tags: N-terminal GST; dsDNA, one strand shown
How it was run: as §1

SPIB = SPIB (Homo sapiens, UniProt Q01892 1-262); details: protein: recombinant; tags: N-terminal GST; dsDNA, one strand shown
Chain of SPIB (Q01892 whole entry): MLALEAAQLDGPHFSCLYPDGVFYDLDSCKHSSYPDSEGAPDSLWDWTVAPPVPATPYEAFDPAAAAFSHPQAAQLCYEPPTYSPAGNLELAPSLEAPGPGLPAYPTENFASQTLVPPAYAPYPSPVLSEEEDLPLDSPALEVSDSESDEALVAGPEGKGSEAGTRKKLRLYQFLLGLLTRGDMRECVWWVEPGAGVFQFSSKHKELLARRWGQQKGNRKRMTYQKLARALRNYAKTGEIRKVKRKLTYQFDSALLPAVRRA
How it was run: as §1

ELK3 = target: T6, ELK3 (Homo sapiens, UniProt P41970 1-407); details: protein: recombinant; tags: N-terminal GST; dsDNA, one strand shown
T6 sequence: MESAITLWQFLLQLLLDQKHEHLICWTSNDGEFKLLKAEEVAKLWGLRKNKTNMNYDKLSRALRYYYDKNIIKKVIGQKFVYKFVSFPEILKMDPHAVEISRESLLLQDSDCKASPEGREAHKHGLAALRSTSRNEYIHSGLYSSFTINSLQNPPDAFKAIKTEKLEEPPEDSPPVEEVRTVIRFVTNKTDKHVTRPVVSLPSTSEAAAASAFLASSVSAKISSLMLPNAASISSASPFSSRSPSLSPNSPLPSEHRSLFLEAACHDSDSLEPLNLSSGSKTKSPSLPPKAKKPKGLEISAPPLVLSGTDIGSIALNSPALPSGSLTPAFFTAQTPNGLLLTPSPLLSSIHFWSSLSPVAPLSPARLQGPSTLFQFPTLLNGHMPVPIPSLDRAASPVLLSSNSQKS
How it was run: as §1

FEV = target: T7, FEV (Homo sapiens, UniProt Q99581 1-238); details: protein: recombinant; tags: N-terminal GST; dsDNA, one strand shown
T7 sequence: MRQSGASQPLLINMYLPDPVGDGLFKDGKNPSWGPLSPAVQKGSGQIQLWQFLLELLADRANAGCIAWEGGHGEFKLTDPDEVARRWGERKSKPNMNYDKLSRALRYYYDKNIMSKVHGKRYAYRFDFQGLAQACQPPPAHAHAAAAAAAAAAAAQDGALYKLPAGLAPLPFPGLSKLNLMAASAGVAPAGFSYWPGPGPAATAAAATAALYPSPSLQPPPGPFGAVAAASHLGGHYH
How it was run: as §1

ETV5 = ETV5 (Homo sapiens, UniProt P41161 1-510); details: protein: recombinant; tags: N-terminal GST; dsDNA, one strand shown
Chain of ETV5 (P41161 whole entry): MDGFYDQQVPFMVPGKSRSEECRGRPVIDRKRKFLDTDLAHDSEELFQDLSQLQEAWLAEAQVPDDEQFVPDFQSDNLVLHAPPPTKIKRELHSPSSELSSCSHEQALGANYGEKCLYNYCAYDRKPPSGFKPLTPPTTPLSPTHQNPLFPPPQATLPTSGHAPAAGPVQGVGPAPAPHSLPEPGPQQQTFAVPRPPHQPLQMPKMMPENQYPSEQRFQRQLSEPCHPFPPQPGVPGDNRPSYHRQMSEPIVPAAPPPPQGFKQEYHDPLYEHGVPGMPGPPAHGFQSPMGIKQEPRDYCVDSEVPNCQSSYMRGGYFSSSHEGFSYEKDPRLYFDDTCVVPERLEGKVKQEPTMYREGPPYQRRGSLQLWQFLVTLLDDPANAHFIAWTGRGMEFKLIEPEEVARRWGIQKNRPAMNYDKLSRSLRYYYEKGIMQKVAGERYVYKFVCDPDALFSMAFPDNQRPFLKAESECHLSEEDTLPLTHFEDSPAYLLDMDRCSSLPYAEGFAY
How it was run: as §1

HSF1 = HSF1 (Homo sapiens, UniProt Q00613 1-529); details: protein: recombinant; tags: N-terminal GST; chain copies: 3; dsDNA, one strand shown
Chain of HSF1 (Q00613 whole entry): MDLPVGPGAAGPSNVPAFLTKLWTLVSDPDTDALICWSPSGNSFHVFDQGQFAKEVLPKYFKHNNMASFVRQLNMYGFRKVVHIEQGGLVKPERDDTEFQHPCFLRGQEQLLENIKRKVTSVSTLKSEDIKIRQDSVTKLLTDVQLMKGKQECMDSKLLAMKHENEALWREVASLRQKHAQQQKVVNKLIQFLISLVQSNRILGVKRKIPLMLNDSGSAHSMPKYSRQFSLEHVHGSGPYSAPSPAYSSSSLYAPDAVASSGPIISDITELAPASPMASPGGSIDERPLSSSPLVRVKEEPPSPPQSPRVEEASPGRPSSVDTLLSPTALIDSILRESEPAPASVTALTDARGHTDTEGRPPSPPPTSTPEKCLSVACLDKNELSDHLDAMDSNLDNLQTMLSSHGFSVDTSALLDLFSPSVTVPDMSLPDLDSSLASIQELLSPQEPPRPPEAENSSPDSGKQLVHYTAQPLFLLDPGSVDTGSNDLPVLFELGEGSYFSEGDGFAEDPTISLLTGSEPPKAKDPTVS
How it was run: as §1

ELF4 = ELF4 (Homo sapiens, UniProt Q99607 1-663); details: protein: recombinant; tags: N-terminal GST; dsDNA, one strand shown
Chain of ELF4 (Q99607 whole entry): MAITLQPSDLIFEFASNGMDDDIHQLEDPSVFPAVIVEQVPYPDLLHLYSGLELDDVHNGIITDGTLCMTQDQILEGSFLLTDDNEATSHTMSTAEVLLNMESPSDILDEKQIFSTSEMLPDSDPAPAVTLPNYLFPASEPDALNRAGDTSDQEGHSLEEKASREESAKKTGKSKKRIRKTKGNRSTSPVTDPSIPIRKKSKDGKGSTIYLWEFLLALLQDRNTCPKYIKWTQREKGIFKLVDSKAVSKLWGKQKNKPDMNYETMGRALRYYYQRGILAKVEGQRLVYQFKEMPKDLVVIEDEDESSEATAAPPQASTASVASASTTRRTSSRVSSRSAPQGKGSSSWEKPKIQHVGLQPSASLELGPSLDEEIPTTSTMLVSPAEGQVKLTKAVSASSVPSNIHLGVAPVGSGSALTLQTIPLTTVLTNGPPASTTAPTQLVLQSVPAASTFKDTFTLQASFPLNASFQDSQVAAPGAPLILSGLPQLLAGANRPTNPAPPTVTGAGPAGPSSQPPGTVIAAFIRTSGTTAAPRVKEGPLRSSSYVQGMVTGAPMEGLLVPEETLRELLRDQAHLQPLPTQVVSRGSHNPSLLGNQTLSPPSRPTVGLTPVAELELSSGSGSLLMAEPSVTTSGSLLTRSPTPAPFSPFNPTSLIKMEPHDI
How it was run: as §1

ELK4 = target: T8, ELK4 (Homo sapiens, UniProt P28324-2 1-405); details: protein: recombinant; tags: N-terminal GST; dsDNA, one strand shown
T8 sequence: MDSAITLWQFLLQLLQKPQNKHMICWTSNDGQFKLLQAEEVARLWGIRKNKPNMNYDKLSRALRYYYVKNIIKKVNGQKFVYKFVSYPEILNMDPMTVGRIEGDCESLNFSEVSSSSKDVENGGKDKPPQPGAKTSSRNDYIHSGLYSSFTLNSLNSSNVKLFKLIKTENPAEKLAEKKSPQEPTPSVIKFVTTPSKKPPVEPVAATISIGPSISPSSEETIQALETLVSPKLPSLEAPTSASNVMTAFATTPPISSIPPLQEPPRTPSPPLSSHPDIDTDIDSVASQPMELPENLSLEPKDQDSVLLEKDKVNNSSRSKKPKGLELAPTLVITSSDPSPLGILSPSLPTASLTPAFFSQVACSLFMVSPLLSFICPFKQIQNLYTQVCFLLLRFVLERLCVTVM
How it was run: as §1

ETV2 = target: T9, ETV2 (Homo sapiens, UniProt O00321 1-342); details: protein: recombinant; tags: N-terminal GST; dsDNA, one strand shown
T9 sequence: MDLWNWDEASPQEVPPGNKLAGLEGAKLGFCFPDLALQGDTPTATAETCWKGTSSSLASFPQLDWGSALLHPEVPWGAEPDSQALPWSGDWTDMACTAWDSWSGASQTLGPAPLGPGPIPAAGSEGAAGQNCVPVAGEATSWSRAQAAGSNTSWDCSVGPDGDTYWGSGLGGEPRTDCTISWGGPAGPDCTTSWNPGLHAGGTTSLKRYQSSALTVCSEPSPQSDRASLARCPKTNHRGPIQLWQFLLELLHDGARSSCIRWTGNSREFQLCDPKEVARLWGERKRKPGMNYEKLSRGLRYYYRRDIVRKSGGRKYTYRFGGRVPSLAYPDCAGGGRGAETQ
How it was run: as §1

ELF3 = target: T10, ELF3 (Homo sapiens, UniProt P78545 1-371); details: protein: recombinant; tags: N-terminal GST; dsDNA, one strand shown
T10 sequence: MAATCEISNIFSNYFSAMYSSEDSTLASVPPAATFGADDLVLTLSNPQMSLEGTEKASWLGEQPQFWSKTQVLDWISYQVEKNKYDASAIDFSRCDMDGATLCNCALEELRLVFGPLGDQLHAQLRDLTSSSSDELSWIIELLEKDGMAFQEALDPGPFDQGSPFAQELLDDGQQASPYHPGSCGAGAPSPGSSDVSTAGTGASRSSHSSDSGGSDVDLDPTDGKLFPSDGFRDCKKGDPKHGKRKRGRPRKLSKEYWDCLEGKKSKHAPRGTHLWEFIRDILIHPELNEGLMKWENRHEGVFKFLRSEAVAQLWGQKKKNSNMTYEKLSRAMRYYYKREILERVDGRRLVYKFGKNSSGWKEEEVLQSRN
How it was run: as §1

CRX = CRX (Homo sapiens, UniProt O43186 1-299); details: protein: recombinant; tags: N-terminal GST; dsDNA, one strand shown
Chain of CRX (O43186 whole entry): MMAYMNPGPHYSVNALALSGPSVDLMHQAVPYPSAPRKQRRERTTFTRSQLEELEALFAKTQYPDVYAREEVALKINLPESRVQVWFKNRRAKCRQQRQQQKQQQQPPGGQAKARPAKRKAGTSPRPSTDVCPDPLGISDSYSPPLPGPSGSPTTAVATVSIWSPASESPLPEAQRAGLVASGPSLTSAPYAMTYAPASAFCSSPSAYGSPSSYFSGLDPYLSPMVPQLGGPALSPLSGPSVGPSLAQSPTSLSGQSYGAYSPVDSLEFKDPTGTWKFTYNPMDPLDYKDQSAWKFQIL
How it was run: as §1

ETV1 = ETV1 (Homo sapiens, UniProt P50549 1-477); details: protein: recombinant; tags: N-terminal GST; dsDNA, one strand shown
Chain of ETV1 (P50549 whole entry): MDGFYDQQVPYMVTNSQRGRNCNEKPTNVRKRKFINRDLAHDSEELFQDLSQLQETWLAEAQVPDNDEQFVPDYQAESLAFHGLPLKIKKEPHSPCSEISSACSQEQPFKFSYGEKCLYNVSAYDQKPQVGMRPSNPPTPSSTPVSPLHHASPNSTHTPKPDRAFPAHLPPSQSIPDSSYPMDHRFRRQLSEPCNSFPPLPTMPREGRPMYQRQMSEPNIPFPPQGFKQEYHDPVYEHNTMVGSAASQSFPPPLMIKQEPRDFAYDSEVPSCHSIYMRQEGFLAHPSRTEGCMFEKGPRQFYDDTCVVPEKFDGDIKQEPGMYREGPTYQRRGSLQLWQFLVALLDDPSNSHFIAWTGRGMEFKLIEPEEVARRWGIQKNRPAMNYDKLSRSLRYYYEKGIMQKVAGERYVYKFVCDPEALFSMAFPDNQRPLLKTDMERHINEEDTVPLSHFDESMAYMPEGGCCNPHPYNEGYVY
How it was run: as §1

Sequence	binding signal (FLI1)	binding signal (ELK1)	binding signal (GABPA)	binding signal (ERG)	binding signal (ELF1)	binding signal (EHF)	binding signal (SPI1)	binding signal (SPIB)	binding signal (ELK3)	binding signal (FEV)	binding signal (ETV5)	binding signal (HSF1)	binding signal (ELF4)	binding signal (ELK4)	binding signal (ETV2)	binding signal (ELF3)	binding signal (CRX)	binding signal (ETV1)
TACAAA	1.14 fold enrichment (6-mer frequency, TF over GST control)	1.14 fold enrichment (6-mer frequency, TF over GST control)	1.1 fold enrichment (6-mer frequency, TF over GST control)	1.08 fold enrichment (6-mer frequency, TF over GST control)	1.14 fold enrichment (6-mer frequency, TF over GST control)	1.2 fold enrichment (6-mer frequency, TF over GST control)	1.07 fold enrichment (6-mer frequency, TF over GST control)	1.06 fold enrichment (6-mer frequency, TF over GST control)	1.06 fold enrichment (6-mer frequency, TF over GST control)	1.11 fold enrichment (6-mer frequency, TF over GST control)	1.15 fold enrichment (6-mer frequency, TF over GST control)	1.12 fold enrichment (6-mer frequency, TF over GST control)	1.13 fold enrichment (6-mer frequency, TF over GST control)	1.09 fold enrichment (6-mer frequency, TF over GST control)	1.17 fold enrichment (6-mer frequency, TF over GST control)	1.06 fold enrichment (6-mer frequency, TF over GST control)	1.22 fold enrichment (6-mer frequency, TF over GST control)	1.14 fold enrichment (6-mer frequency, TF over GST control)
TCAAAG	1.08 fold enrichment (6-mer frequency, TF over GST control)	1.01 fold enrichment (6-mer frequency, TF over GST control)	1.13 fold enrichment (6-mer frequency, TF over GST control)	1.09 fold enrichment (6-mer frequency, TF over GST control)	1.19 fold enrichment (6-mer frequency, TF over GST control)	1.02 fold enrichment (6-mer frequency, TF over GST control)	1.1 fold enrichment (6-mer frequency, TF over GST control)	1.11 fold enrichment (6-mer frequency, TF over GST control)	1.15 fold enrichment (6-mer frequency, TF over GST control)	1.1 fold enrichment (6-mer frequency, TF over GST control)	1.08 fold enrichment (6-mer frequency, TF over GST control)	1.17 fold enrichment (6-mer frequency, TF over GST control)	1.14 fold enrichment (6-mer frequency, TF over GST control)	1.21 fold enrichment (6-mer frequency, TF over GST control)	1.03 fold enrichment (6-mer frequency, TF over GST control)	1.16 fold enrichment (6-mer frequency, TF over GST control)	1.32 fold enrichment (6-mer frequency, TF over GST control)	1.13 fold enrichment (6-mer frequency, TF over GST control)
